The entries come from a sample that favours hits as a whole.
LASV entry inh: blocks Lassa virus binding to or entry into cells; Potency, µM (titrated, usually from 37.9 µM), for inactives: at the top dose activity change, negative = inhibition, most hits filed as inhibitors; 1.2% of 300,000 active; Lassa virus pseudotype entry inhibition, cell reporter; calls by dose curve; tested in HEK293 cells; also: potency is read from the fitted curve at half-maximal effect; % is scaled to controls: 0 for no effect and ±100 for the full control effect; nearly all actives have a fitted effect of over 50% in size
MARV entry inh: blocks Marburg virus binding to or entry into cells; Marburg virus pseudotyped entry inhibition, cell reporter; Potency, µM (highest dose often 37.8 µM), without a hit: top-dose activity change, negative = inhibition, hits mostly inhibitors; 1.8% of 300,000 active; AID 540276; calls by dose curve; tested in HEK293 cells; also: potency is read from the fitted curve at half-maximal effect; % is scaled to controls: 0 for no effect and ±100 for the full control effect
CHX counter: counter-screen for Shiga toxin inhibitors: cycloheximide protein synthesis inhibition; cell reporter, cycloheximide protein synthesis inhibition counterscreen; max response, %; 12% of 300,000 active; in the data active = max response mostly above about 13%, no sharp cut-off; inactive = mostly below about 14%; also: read at 38.3 µM for the half of the compounds with a filed dose; 0% is about no effect
AMA1-RON2 inh: disrupts binding of P. falciparum AMA1 to RON2; AlphaScreen AMA1-biotinylated RON2 peptide binding; Potency, µM (highest dose often 58.2 µM), for inactives: top-dose activity change, negative = inhibition, most hits filed as inhibitors; 0.2% of 360,000 active; AID 720542; active = well fitted inhibition curve with a large enough effect; inconclusive = small, poorly fitted or top-dose-only effect; inactive = no such curve, though single readings can be large or run the other way;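 also: potency is read from the fitted curve at half-maximal effect; 0% = vehicle wells and -100% = peptide control; nearly all actives have a fitted effect of over 45% in size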
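AMA1 (3D7) with his tag at 25 nM final met compounds first, then biotinylated RON2 peptide at 25 nM; detection used donor plus acceptor beads, 10 µg/mL apiece, read by AlphaScreen after 30 min at room temperature.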
Shiga toxin inh: Shiga toxin inhibition; 9.2% of 290,000 active; AID 2315; Vero cells, Shiga toxin protein synthesis inhibition reporter; inhibition, % at 38.7 µM; in the data active = inhibition mostly above about 28%, no sharp cut-off; inactive = mostly below about 43%; also: 0% is about no effect
* = called active by the depositor; ? = inconclusive; . = not tested or not shown; [ ] = another dose, or the depositor's remark.

SMILES | LASV entry inh | MARV entry inh | CHX counter | AMA1-RON2 inh | Shiga toxin inh
Cn1c(SCCOc2ccccc2Cl)nnc1-c1cccs1 | 12.5% | 9.1% | 25.9* | -7.6% | 38.7*
O=C(Cc1ccc2c(c1)OCCO2)c1c(O)cc(O)cc1O | ? | 11.4% | 32.3* | -1.5% | 57.4*
Cc1ccc(Nc2nc3ccccc3s2)cc1 | ? | ? | 28.8* | 2.2% | 72.1*
O=C(NCCCN1CCOCC1)c1ccc(S(=O)(=O)N2CCOCC2)cc1 | 4.8% | -12.2% | 25.9* | 13.1% | -9.0
O=C(CN1C(=O)C2CCCCN2c2ccc(C(=O)N3CCCC3)cc21)NCc1ccccc1F (stereo not given) | -9.1%[46.1 µM] | . | . | . | .
CC1CCCCN1C(=O)c1cc(-c2ccc(Cl)c(Cl)c2)on1 (stereo not given) | -2.5% | -28.0% | 28.6* | 9.7% | 76.2
CNC(=O)Oc1ccc2ncccc2c1 | 8.7% | 9.9% | -7.0 | -4.0%[11.6 µM] | -17.9
CNC(=S)N/N=C/c1ccc(-c2cccc(C(=O)O)c2)o1 | ? | ? | 61.4* | 108.8% | 111.8*
Cc1ccc(C(C)(C)NC(=O)C2CCC(=O)N(C3CCCCCC3)C2)cc1 (stereo not given) | 7.7%[46.1 µM] | 10.5%[46.1 µM] | 42.0* | 16.3% | 86.3*
COCCN(C(=O)C(C)C)c1nnc(-c2cccc(C)c2)s1 | -18.3% | 4.4% | 10.7 | -10.3% | 26.1
CCN(C(=O)COC(=O)CCc1ccc(OC)cc1)c1c(N)n(Cc2ccccc2)c(=O)[nH]c1=O | -10.5% | 0.6% | . | 14.1% | .
N#C/C(=C\c1ccc(OCc2ccccc2)cc1)C(=O)Nc1nc2c(s1)CCN(Cc1ccccc1)C2 | 10.6% | ? | 20.4* | 7.0% | 3.6
COc1ccc2c(CC(=O)Nc3ccc(C)cc3)coc2c1 | 7.8%[46.1 µM] | 8.6%[46.1 µM] | . | . | .
CCOc1ccc(C(=O)Nc2ccc3c(c2)OCO3)cc1OCC | 3.3% | -14.3% | -0.4 | -29.5% | 12.3
CCCCCCn1ccc(=N)cc1 | ? | 12.6µM* | 6.8 | -0.8% | -9.4
COc1ccc(-c2ccc(SCC(=O)c3cccs3)nn2)cc1 | ? | ? | 34.3* | -18.1% | 60.7*
Cc1ccc(SCc2cn3c(C)cc(C)nc3n2)cc1 | -3.2%[46.1 µM] | ? | 23.2* | -9.9% | 69.5*
O=[N+]([O-])c1ccccc1-c1ccc(/C=N/n2cnnc2)o1 | 19.4%[14.3 µM] | ? | -2.9 | -11.7% | -22.3
CCOc1ccc(C2=Nn3c(nnc3-c3ccccc3OC)SC2)cc1 | 0.0231µM* | 0.291µM* | -5.2 | -2.4% | -15.2
O=C(CCC(=O)NC1CCCCC1)Nc1cccnc1 | . | . | 1.4 | -4.0% | -1.6
CCCCN1C(=S)NC[C@@H]1Cc1cccc2ccccc12 | . | . | 18.0* | -2.4% | 59.5*
N#Cc1sc2nc3c(cc2c1N)CCCC3 | -0.7% | ? | 23.3* | 20.2%[11.6 µM] | 26.9
Cc1c(C(=O)Nc2ccccc2)csc1-c1ccccc1 | ? | ? | 36.1* | -7.4% | 39.9*
O=C(Nc1ccc(F)cc1F)c1cc(-c2ccc(Cl)cc2)on1 | 23.6%[46.1 µM] | 2.2%[46.1 µM] | . | . | .
COC(=O)C(C)NC(=O)N1CCN(c2nnc(C)c3c(C)n(-c4ccc(Cl)cc4)nc23)CC1 (stereo not given) | -2.7%[46.1 µM] | . | . | . | .
SMILES | LASV entry inh | MARV entry inh | CHX counter | AMA1-RON2 inh | Shiga toxin inh
CC1(C)SC(=S)N(/N=C/c2ccccc2)C1N(O)C(=O)Nc1ccc([N+](=O)[O-])cc1 (stereo not given) | 0.0% | 17.8µM* | 14.3 | 25.0% | 31.4
CN1CCN(Cc2nnc(-c3ccccc3)o2)CC1 | . | . | 0.2 | -3.3% | 6.8
O=C(Nc1nc(-c2cc(F)ccc2F)cs1)c1ccccn1 | 14.9% | 7.4%[46.1 µM] | 15.3* | 58.8% | 42.2*
COc1cccc(C(=O)Nc2cccc(SC)c2)c1 | -1.2% | ? | 18.7* | -1.9% | 62.7*
Cc1ccc2nc(CCc3nc4ccc(C)cc4o3)oc2c1 | -10.0% | -3.9% | 5.1 | 3.6% | 16.3
Cc1ccc(NC(=O)CSc2nn(-c3ccccc3)c(=S)s2)cc1S(=O)(=O)N(C)C | ? | 7.31µM* | 9.6 | -4.5% | 15.2
Cc1ccc([C@H]2N[C@]3(CCCN(Cc4ccc(Cl)cc4)C3=O)[C@H]3C(=O)N(Cc4ccccc4)C(=O)[C@@H]23)cc1 | . | . | . | -11.2% | .
N=c1n(CCO)c2ccccc2n1Cc1ccccc1F | -20.2%[46.1 µM] | ? | . | . | .
CCCCSc1nnc(-c2c[nH]c3ccccc23)n1C | . | . | 13.2 | 32.6% | 36.9
C=CCc1ccc(OCC(O)CO)c(OC)c1 (stereo not given) | 22.8% | -1.8% | 14.7 | -16.8% | -8.3
CCC1(c2ccc(F)cc2)NC(=O)N(CC(=O)N2CCN(S(=O)(=O)c3ccc(C)cc3C)CC2)C1=O (stereo not given) | . | . | . | -2.7% | .
CC1=C[C@@H](c2ccccc2)n2nc(N3C(=O)[C@H]4CC=CC[C@@H]4C3=O)nc2N1 | . | -4.2% | . | . | .
COc1ccc2nc(NC(=O)C3CCN(C(=O)c4ccco4)CC3)sc2c1 | -27.0% | -17.0%[46.1 µM] | 36.2* | 2.0% | 144.1*
CCc1nnc(NC(=O)CSc2nc3cc(OC)ccc3cc2C)s1 | -18.4% | -6.9%[46.1 µM] | -6.3 | 1.7% | -4.3
Cc1ccccc1CSCc1nc(N)nc(Nc2ccccc2C)n1 | 9.6% | ? | 48.6* | -3.7% | 84.8*
COc1ccccc1-n1c(N)c(C(=O)NC[C@H]2CCCO2)c2nc3ccccc3nc21 | . | -8.0% | . | . | .
CCC(=O)Nc1ccc2c(c1)ncn2C | -9.5%[46.1 µM] | ? | -2.0 | -8.1% | 5.1
O=C(NCC(=O)N1CCCCC1)c1ccc(Cl)cc1Cl | 22.3% | -1.8%[46.1 µM] | 49.3* | 13.6% | 58.3*
CC(=O)C1C(=O)c2c(cccc2[N+](=O)[O-])C1=Nc1ccc(S(N)(=O)=O)cc1 (stereo not given) | -2.4% | -16.8% | 29.6* | -2.5% | 40.6
Cc1ccc(SCC(=O)c2c(C)nc3ccccn23)cc1 | 26.2%[46.1 µM] | ? | 30.6* | -23.1% | 61.6*
Cc1ccc(-c2cc(-c3ccccc3C)[nH]n2)c(O)c1 | ? | ? | 39.8* | -5.1% | 42.2*
COc1ccc(OC)c(NC(=O)c2cc3c(=O)oc4ccccc4c3s2)c1 | 16.2%[46.1 µM] | 19.4%[46.1 µM] | . | . | .
CN(C)CCN(C(=O)c1ccc(Br)s1)c1nc2cc3c(cc2s1)OCCO3 | 16.2%[46.1 µM] | -2.6%[46.1 µM] | 44.0* | -5.1% | 67.6*
O=C1CCC[C@@H]2C=C[C@H](c3ccc(Br)cc3)[C@H]3CCN1[C@@H]32 | . | . | . | 1.3% | .
O=C(C(O)c1ccccc1)N1CCN(S(=O)(=O)c2ccc(C(F)(F)F)cc2)CC1 (stereo not given) | . | . | . | -5.0% | .
SMILES | LASV entry inh | MARV entry inh | CHX counter | AMA1-RON2 inh | Shiga toxin inh
COc1ccc(C(=O)Nc2nc3c(s2)Cc2cc(OC)ccc2-3)cc1 | 10.6%[46.1 µM] | 7.6%[46.1 µM] | 10.8 | -23.0% | 32.0
CS(=O)(=O)c1ccc2nc(NC(=O)CCC(=O)c3cccs3)sc2c1 | 8.2% | -6.7% | 16.8* | -16.1% | 44.8
COc1cc(C(=S)N2CCOCC2)ccc1OC(=O)c1ccccc1 | . | . | 4.5 | -10.6% | 10.3
CCCOC(=O)Nc1ccc(C(N)=O)cc1 | 13.3% | 15.3% | 24.3* | 0.5% | 19.2
CCOC(=O)C1CCN(c2ccc(Cl)nn2)CC1 | -16.2%[46.1 µM] | 5.6%[46.1 µM] | 11.2 | -3.8% | 21.5
COc1cc([N+](=O)[O-])ccc1NC(=S)NNC(=O)c1ccc2c(c1)OCO2 | . | . | -1.7 | 107.4% | 12.6
CN(C)c1cc2c(cc1NC(=O)c1ccc(F)cc1)n(C)c(=O)n2C | -3.9%[46.1 µM] | 4.6%[46.1 µM] | . | . | .
CCOc1ccc2nc(N3C(=O)CNC3=S)sc2c1 | ? | ? | 35.2* | 44.5% | 45.9*

Assay outcomes (PubChem BioAssay)
